# Experiments:
# Experiment in all cases: DAPPL (digital affinity profiling via proximity ligation, sequencing); 10 mM Tris-HCl pH 7.5, 50 mM NaCl, 1 mM DTT, 4% glycerol, room temperature, 30 min; GST-TFs on glutathione beads, 16-mer random dsDNA library, 0.1% formaldehyde crosslink after washing; high values mean tight binding
# [1] = target: T1, FLI1 (Homo sapiens, UniProt Q01543 1-452); conditions: protein: recombinant; tags: N-terminal GST; dsDNA, one strand shown
# T1 sequence: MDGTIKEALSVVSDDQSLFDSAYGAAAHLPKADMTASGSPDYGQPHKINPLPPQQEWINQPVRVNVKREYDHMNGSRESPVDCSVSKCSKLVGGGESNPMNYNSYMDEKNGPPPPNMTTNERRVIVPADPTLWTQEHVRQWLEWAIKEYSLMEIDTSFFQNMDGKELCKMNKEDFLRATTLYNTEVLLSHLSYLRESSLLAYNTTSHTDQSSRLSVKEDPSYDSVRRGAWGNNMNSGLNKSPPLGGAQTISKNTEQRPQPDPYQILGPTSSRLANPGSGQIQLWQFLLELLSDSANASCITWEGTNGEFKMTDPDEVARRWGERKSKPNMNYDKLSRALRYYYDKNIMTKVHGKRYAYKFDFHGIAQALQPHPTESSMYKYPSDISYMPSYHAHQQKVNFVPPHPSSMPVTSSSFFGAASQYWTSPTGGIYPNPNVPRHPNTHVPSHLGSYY
# In short: (§1)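 GST fusions of human transcription factors were expressed in yeast and captured with glutathione beads. Once given DNA barcodes and pooled alongside a tag-only sample, they were incubated for 30 min at room temperature with 200 nmole of a random double-stranded 16-mer DNA library in Tris/NaCl/DTT/glycerol buffer, then washed, crosslinked (0.1% formaldehyde), proximity-ligated, PCR-amplified and sequenced on an Illumina NextSeq500. The binding signal of each hexamer is its read frequency for a factor divided by its frequency for the tag-only sample.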
# [2] = target: T2, ELK1 (Homo sapiens, UniProt P19419 1-428); conditions: protein: recombinant; tags: N-terminal GST; dsDNA, one strand shown
# T2 sequence: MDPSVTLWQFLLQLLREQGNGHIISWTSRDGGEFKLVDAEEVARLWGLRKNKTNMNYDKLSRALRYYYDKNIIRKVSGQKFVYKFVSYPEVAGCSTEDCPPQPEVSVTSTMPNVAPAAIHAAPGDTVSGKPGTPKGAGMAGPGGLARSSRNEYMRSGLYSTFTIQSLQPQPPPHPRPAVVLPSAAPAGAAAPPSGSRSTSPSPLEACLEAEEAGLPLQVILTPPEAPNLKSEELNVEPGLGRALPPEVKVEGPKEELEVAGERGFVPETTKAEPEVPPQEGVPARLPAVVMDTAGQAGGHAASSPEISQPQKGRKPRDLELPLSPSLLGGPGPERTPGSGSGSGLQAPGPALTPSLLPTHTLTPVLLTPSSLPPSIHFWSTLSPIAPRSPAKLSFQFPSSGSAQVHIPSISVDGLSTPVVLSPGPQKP
# In short: as §1
# [3] = target: T3, GABPA (Homo sapiens, UniProt Q06546 1-454); conditions: protein: recombinant; tags: N-terminal GST; dsDNA, one strand shown
# T3 sequence: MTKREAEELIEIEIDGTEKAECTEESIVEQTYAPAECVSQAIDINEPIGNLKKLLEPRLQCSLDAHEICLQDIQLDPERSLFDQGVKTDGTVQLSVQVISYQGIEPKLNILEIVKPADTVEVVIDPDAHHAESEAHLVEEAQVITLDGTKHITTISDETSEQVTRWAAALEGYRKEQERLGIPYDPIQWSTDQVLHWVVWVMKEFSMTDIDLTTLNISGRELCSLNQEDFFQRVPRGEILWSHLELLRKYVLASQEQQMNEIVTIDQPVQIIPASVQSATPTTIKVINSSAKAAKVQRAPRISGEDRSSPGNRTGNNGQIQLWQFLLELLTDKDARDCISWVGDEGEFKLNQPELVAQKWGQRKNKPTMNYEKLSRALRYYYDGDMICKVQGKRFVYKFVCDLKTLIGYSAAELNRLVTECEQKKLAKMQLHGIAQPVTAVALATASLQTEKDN
# In short: as §1
# [4] = target: T4, ERG (Homo sapiens, UniProt P11308 1-479); conditions: protein: recombinant; tags: N-terminal GST; dsDNA, one strand shown
# T4 sequence: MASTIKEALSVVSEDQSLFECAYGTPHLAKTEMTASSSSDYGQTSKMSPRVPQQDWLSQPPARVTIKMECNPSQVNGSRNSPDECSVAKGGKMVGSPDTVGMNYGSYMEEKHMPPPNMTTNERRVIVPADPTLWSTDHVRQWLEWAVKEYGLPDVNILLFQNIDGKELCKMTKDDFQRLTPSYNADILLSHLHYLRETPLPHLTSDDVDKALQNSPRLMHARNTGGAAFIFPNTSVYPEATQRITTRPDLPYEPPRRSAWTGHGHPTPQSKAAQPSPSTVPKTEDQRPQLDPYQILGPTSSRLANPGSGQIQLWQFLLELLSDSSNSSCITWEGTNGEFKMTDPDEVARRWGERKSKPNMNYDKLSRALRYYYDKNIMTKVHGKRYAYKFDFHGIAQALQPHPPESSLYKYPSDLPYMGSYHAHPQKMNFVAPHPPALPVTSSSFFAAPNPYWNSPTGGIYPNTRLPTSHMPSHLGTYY
# In short: as §1
# [5] = target: ELF1 (Homo sapiens, UniProt P32519 1-619); conditions: protein: recombinant; tags: N-terminal GST; dsDNA, one strand shown
# Chain of ELF1 (P32519 whole entry): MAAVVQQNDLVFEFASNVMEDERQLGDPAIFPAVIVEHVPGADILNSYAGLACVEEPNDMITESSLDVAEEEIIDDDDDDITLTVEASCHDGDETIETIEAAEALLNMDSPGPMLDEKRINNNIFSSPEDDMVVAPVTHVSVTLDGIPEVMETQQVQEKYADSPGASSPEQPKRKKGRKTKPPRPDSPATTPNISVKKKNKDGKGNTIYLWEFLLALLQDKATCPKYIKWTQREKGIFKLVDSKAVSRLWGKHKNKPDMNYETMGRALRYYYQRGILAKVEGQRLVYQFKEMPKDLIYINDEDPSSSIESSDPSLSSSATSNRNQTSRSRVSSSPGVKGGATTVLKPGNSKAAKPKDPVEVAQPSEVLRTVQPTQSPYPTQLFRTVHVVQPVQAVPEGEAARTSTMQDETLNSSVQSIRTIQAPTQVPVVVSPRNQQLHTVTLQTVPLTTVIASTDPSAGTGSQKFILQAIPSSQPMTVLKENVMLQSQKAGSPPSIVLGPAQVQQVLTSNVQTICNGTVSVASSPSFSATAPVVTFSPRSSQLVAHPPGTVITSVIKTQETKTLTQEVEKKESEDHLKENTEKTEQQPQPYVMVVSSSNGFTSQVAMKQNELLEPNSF
# In short: as §1
# [6] = target: T5, EHF (Homo sapiens, UniProt Q9NZC4 1-300); conditions: protein: recombinant; tags: N-terminal GST; dsDNA, one strand shown
# T5 sequence: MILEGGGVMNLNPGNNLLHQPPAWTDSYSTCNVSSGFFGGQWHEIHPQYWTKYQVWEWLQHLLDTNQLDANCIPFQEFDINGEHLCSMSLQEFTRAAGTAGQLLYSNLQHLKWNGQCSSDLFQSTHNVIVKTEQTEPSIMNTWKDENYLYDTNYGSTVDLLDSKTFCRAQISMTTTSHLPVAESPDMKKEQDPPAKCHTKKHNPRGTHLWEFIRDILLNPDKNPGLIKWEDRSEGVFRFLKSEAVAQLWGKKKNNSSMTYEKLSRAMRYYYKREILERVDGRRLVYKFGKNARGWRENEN
# In short: as §1
# [7] = target: SPI1 (Homo sapiens, UniProt P17947 1-270); conditions: protein: recombinant; tags: N-terminal GST; dsDNA, one strand shown
# In short: as §1
# [8] = target: SPIB (Homo sapiens, UniProt Q01892 1-262); conditions: protein: recombinant; tags: N-terminal GST; dsDNA, one strand shown
# Chain of SPIB (Q01892 whole entry): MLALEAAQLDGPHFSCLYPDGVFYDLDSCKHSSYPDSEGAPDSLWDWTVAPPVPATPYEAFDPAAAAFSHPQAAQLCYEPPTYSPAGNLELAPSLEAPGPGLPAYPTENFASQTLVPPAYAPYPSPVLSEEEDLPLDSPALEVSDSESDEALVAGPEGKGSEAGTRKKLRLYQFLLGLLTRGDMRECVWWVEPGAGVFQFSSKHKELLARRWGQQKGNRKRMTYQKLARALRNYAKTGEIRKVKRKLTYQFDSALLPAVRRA
# In short: as §1
# [9] = target: T6, FEV (Homo sapiens, UniProt Q99581 1-238); conditions: protein: recombinant; tags: N-terminal GST; dsDNA, one strand shown
# T6 sequence: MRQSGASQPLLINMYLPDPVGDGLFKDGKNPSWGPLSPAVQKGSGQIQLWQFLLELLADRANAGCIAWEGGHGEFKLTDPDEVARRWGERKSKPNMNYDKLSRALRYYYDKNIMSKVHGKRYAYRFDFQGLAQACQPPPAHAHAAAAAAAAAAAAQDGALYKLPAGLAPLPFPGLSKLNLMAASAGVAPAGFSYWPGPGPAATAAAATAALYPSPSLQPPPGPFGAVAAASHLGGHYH
# In short: as §1
# [10] = target: ETV5 (Homo sapiens, UniProt P41161 1-510); conditions: protein: recombinant; tags: N-terminal GST; dsDNA, one strand shown
# Chain of ETV5 (P41161 whole entry): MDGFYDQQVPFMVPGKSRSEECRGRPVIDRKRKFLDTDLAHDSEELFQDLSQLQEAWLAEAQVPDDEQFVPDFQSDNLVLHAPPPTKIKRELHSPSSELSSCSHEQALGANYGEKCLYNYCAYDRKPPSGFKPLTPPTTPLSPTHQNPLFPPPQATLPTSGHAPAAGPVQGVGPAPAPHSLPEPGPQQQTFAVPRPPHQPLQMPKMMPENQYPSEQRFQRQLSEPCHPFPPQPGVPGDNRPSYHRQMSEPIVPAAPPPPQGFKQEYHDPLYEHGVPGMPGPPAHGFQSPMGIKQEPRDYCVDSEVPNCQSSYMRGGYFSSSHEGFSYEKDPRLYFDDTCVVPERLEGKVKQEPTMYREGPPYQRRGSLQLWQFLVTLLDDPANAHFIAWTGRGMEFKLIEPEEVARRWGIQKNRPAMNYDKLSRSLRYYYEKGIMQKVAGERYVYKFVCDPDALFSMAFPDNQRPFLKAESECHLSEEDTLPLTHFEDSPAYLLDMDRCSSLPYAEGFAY
# In short: as §1
# [11] = target: HSF1 (Homo sapiens, UniProt Q00613 1-529); conditions: protein: recombinant; tags: N-terminal GST; chain copies: 3; dsDNA, one strand shown
# Chain of HSF1 (Q00613 whole entry): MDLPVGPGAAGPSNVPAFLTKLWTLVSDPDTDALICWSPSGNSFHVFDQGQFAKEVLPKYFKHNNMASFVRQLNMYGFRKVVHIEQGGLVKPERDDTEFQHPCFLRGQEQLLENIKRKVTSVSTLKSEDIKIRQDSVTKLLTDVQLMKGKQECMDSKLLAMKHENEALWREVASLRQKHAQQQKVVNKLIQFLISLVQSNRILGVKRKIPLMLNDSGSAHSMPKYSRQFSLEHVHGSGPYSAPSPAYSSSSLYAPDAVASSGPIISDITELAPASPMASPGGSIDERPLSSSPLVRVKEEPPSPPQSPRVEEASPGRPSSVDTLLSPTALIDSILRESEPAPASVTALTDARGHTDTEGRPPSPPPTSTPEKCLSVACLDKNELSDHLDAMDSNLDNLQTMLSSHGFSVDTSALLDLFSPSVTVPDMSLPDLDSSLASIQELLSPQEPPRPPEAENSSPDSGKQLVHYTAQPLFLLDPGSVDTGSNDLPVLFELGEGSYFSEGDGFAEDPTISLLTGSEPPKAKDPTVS
# In short: as §1
# [12] = target: T7, SPIC (Homo sapiens, UniProt Q8N5J4 1-248); conditions: protein: recombinant; tags: N-terminal GST; dsDNA, one strand shown
# T7 sequence: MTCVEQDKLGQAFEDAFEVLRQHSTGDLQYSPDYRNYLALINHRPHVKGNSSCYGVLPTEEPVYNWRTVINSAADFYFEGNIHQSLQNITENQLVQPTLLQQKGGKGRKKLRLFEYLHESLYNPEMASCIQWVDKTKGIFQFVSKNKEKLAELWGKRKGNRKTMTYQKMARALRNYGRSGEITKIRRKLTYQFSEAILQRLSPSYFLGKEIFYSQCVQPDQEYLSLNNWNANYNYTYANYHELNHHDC
# In short: as §1
# [13] = target: ELF4 (Homo sapiens, UniProt Q99607 1-663); conditions: protein: recombinant; tags: N-terminal GST; dsDNA, one strand shown
# Chain of ELF4 (Q99607 whole entry): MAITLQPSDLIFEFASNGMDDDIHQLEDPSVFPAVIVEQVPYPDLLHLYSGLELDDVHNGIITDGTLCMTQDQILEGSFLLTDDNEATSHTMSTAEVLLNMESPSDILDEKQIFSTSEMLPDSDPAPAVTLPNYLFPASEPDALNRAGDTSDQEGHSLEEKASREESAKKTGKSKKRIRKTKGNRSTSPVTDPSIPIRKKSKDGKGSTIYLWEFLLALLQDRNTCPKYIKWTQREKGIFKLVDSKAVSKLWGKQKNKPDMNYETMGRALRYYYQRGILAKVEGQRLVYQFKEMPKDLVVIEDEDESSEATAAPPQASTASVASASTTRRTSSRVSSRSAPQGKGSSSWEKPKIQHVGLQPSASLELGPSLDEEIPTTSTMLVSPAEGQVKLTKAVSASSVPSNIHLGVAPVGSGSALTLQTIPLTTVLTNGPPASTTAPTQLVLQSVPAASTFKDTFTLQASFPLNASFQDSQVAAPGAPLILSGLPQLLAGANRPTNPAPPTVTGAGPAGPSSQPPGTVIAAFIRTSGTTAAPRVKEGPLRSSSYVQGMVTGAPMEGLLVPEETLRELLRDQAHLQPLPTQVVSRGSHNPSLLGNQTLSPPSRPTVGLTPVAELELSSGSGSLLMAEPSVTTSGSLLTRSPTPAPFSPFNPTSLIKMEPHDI
# In short: as §1
# [14] = target: T8, ELK4 (Homo sapiens, UniProt P28324-2 1-405); conditions: protein: recombinant; tags: N-terminal GST; dsDNA, one strand shown
# T8 sequence: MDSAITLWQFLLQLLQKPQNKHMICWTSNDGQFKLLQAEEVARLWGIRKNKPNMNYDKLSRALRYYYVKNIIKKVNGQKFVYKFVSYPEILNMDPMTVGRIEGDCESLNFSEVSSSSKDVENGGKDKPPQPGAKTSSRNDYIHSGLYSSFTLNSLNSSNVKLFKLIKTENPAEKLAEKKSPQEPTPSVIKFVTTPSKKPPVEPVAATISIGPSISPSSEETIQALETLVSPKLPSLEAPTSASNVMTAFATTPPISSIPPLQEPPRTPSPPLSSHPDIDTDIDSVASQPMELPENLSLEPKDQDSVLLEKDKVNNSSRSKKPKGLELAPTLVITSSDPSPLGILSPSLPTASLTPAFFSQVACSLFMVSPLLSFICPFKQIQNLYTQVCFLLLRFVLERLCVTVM
# In short: as §1
# [15] = target: T9, ETV2 (Homo sapiens, UniProt O00321 1-342); conditions: protein: recombinant; tags: N-terminal GST; dsDNA, one strand shown
# T9 sequence: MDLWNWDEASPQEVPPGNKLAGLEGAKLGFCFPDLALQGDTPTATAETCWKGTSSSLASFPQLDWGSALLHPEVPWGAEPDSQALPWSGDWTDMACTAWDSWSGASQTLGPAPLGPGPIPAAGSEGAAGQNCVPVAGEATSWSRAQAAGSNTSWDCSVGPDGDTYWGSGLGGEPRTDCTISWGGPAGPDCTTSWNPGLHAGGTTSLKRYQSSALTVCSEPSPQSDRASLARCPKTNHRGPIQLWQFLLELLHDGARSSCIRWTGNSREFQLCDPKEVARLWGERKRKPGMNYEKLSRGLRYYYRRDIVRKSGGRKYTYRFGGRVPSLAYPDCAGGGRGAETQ
# In short: as §1
# [16] = target: T10, ELF3 (Homo sapiens, UniProt P78545 1-371); conditions: protein: recombinant; tags: N-terminal GST; dsDNA, one strand shown
# T10 sequence: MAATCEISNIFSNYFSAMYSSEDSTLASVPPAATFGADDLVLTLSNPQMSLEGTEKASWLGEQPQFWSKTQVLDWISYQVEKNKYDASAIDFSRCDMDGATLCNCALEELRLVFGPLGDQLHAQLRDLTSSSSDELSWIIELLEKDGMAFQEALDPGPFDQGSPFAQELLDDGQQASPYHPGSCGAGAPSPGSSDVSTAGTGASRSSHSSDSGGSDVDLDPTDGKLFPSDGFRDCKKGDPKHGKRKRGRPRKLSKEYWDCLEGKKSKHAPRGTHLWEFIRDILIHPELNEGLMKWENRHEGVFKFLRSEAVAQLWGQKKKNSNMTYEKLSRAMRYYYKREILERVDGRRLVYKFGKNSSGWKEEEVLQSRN
# In short: as §1
# [17] = target: ETV1 (Homo sapiens, UniProt P50549 1-477); conditions: protein: recombinant; tags: N-terminal GST; dsDNA, one strand shown
# Chain of ETV1 (P50549 whole entry): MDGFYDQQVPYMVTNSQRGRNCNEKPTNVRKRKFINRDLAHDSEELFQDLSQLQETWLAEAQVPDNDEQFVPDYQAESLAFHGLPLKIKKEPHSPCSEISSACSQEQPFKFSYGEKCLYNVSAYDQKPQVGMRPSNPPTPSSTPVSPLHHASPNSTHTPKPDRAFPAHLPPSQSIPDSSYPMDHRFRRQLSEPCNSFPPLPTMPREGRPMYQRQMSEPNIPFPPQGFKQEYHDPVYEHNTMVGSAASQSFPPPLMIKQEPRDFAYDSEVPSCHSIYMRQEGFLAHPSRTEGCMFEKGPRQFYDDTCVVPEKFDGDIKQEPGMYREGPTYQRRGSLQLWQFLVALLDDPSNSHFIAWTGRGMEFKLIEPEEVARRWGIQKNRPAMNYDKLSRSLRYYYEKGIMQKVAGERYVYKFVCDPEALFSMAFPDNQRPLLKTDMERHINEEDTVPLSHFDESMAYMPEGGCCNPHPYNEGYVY
# In short: as §1
sequence,measurement,setting,value
ACTCGC,binding signal,[1],"1.19 fold enrichment (6-mer frequency, TF over GST control)"
same,binding signal,[2],"1.14 fold enrichment (6-mer frequency, TF over GST control)"
same,binding signal,[3],"1.18 fold enrichment (6-mer frequency, TF over GST control)"
same,binding signal,[4],"1.09 fold enrichment (6-mer frequency, TF over GST control)"
same,binding signal,[5],"1.13 fold enrichment (6-mer frequency, TF over GST control)"
same,binding signal,[6],"1.11 fold enrichment (6-mer frequency, TF over GST control)"
same,binding signal,[7],"1.15 fold enrichment (6-mer frequency, TF over GST control)"
same,binding signal,[8],"1.12 fold enrichment (6-mer frequency, TF over GST control)"
same,binding signal,[9],"1.14 fold enrichment (6-mer frequency, TF over GST control)"
same,binding signal,[10],"1.15 fold enrichment (6-mer frequency, TF over GST control)"
same,binding signal,[11],"1.1 fold enrichment (6-mer frequency, TF over GST control)"
same,binding signal,[12],"1.2 fold enrichment (6-mer frequency, TF over GST control)"
same,binding signal,[13],"1.1 fold enrichment (6-mer frequency, TF over GST control)"
same,binding signal,[14],"1.14 fold enrichment (6-mer frequency, TF over GST control)"
same,binding signal,[15],"1.12 fold enrichment (6-mer frequency, TF over GST control)"
same,binding signal,[16],"1.21 fold enrichment (6-mer frequency, TF over GST control)"
same,binding signal,[17],"1.15 fold enrichment (6-mer frequency, TF over GST control)"
